A short description of assay [1]: Viability qHTS for spleen associated tyrosine kinase inhibitor (SYKi) naive MV4-11 cells (AID 1963823). Further: nearly all actives have a fitted effect of over 40% in size. Particulars: MV4-11 AML viability, CellTiter-Glo luminescence, 72 h; series mostly up to 45 µM. Put shortly:
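SYKi-naive MV4-11 AML cells, 500 per well, were exposed to library compounds for 72 hr at 37 C, 5% CO2. Viability was then read by CellTiter-Glo luminescence after 10 min at room temperature.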
A general note: Quantitative high-throughput screening tests each substance at several concentrations.

Assay [2] in a line: Viability qHTS for spleen associated tyrosine kinase inhibitor (SYKi) drug resistant MV4-11 cells (AID 1963824). Further: nearly all actives have a fitted effect of over 35% in size. Conditions: SYKi-resistant MV4-11 viability, CellTiter-Glo, 72 h; series mostly up to 45 µM. In outline: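 SYK-inhibitor-resistant MV4-11 AML cells were seeded at 500 per well onto compound and cultured 72 hours (37 °C, 5% CO2). CellTiter-Glo was then added, and after 10 min at room temperature, luminescence gave viability.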

A short description of assay [3]: Cellular viability qHTS for adrenocortical cancer (ACC) cell line SW-13 (AID 1963989). Further: nearly all actives have a fitted effect of over 65% in size.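 On activity (max response): cells grown in serum-free medium with ITS supplement; on the % scale 0 is the no-effect control and ±100 the full control effect.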 Particulars: SW-13 ACC cells viability, CellTiter-Glo, 48 h; activity (max response): stronger effect = lower value. In outline:
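IC50 and maximal-response values come from four-parameter logistic fits of titration data. SW-13 cells in serum-free medium received compounds (up to 46 uM final) for 48 h before CellTiter-Glo luminescence.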

Assay [4] can be described thus: Cellular viability qHTS for adrenocortical cancer (ACC) cell line NCI-H295R (AID 1963990). Further: nearly all actives have a fitted effect of over 60% in size. Conditions: CellTiter-Glo ATP luminescence, 48 h; series mostly up to 46.1 µM. In outline: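 Adrenocortical carcinoma cells, suspended at 300 000 cells/mL in serum-free DMEM plus ITS, rested overnight before pin transfer of compound. After two days' incubation, ATP-dependent luminescence was recorded and curve-fitted.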

SMILES strings stand for the structures. Values joined by “and” are separate entries in the source; they are usually repeats but may differ in a detail not shown here. Equal entries are not always repeated. Records with an inconclusive call do not appear. Some structures have more than one record in an assay (separate samples or runs), and their calls can disagree. Active and inactive are the calls of the source. The call rests on the fitted dose curve; in most records, active means well fitted curve in the direction sought with a large enough effect; inconclusive means small, poorly fitted or top-dose-only effect, or another doubt; inactive means no such curve, though single readings can be large; an effect the other way counts as inactive or inconclusive.
Potency means the concentration at half of the fitted maximal effect.

`C[C@@H]1N=C(N)NC(N(C)C)=N1`: the Potency result in assay [1], in assay [2] and in assay [4] was “inactive” throughout. Further, the activity (max response) in assay [3] was -4.04% (inactive).

Turning to `NC(=O)C1(N2CCCCC2)CCN(CCCN2c3ccccc3CCc3ccc(Cl)cc32)CC1`, the Potency in assay [1] was 8.41 µM (active); in assay [2], 8.41 µM (active); in assay [3] it was 20.6 µM (active); in assay [4] it was 2.91 µM (active).

For `c1ccc(CN(CC2=NCCN2)c2ccccc2)cc1`, the Potency result in assay [1], in assay [2] and in assay [4] was “inactive” each time. In assay [3], the activity (max response) is 0.264% (inactive).

Consider `COc1cc(F)ccc1-c1ncnc(Nc2cccc(CS(C)(=N)=O)c2)n1` (stereo unspecified), for which the Potency in assay [1] is 1.16 µM (active); in assay [2] it was 1.16 µM (active); in assay [3] it was 6.31 µM (active); in assay [4], 7.08 µM (active).

On to `CCNCCc1ccc(CN(CC)c2cc(OC)ccc2[C@@H]2CCc3cc(O)ccc3C2)cc1`, for which the Potency is 2.35 µM (active) in assay [1], 2.95 µM (active) in assay [2], 6.31 µM (active) in assay [3] and 3.98 µM (active) in assay [4].

Turning to `C/C=C/c1ccc(O)c(OC)c1`, the Potency result in assay [1], in assay [2] and in assay [4] was “inactive” in each case. Further, in assay [3], the activity (max response) is 1.66% (inactive).

Regarding `OCCn1cc(-c2ccc3c(c2)CC/C3=N\O)c(-c2ccncc2)n1`, the Potency in assay [1] was 16.4 µM (active); in assay [2] it was 18.6 µM (active). Besides, in assay [3], the activity (max response) is -9.16% (inactive). For the same compound, in assay [4], the Potency result is “inactive”.

`Cc1ccc(S(=O)(=O)Nc2cc(C(F)(F)F)ccc2C(=O)Nc2nc(-c3ccccc3)cs2)cc1`: the Potency in assay [1] was 2.95 µM (active); in assay [2], 2.95 µM (active); in assay [3], 2.24 µM (active); in assay [4], 2.51 µM (active).

Turning to `O=C1[C@H](CC[C@H](O)c2ccc(F)cc2)[C@@H](c2ccc(O)cc2)N1c1ccc(F)cc1`, the Potency is 20.6 µM (active) and 20.9 µM (active) in assay [1]; 14.6 µM (active) and 20.9 µM (active) in assay [2]. Further, the activity (max response) in assay [3] is -3.67% (inactive) and -14.5% (inactive). Moreover, the Potency result in assay [4] was “inactive”.

In the case of `CC(=O)CC(c1ccc([N+](=O)[O-])cc1)c1c(O)c2ccccc2oc1=O` (stereo unspecified), the Potency entry in assay [1], in assay [2] and in assay [4] was “inactive” in each case. The activity (max response) in assay [3] is -8% (inactive).

On to `C#C[C@]1(O)CC[C@H]2[C@@H]3CCc4cc(O)ccc4[C@H]3CC[C@@]21C`, for which the Potency entry in assay [1] is “inactive and 14.8 µM (active)”; in assay [2], “inactive and 7.42 µM (active)”; in assay [3] it was 7.94 µM (active); in assay [4], 3.55 µM (active).

For the compound `CCCCOC(=O)CC(CC(=O)OCCCC)(OC(C)=O)C(=O)OCCCC`, the Potency entry in assay [1], in assay [2] and in assay [4] was “inactive” in each case. In assay [3], the activity (max response) is 12.7% (inactive).

Consider `CC(C)OP(=O)(CP(=O)(OC(C)C)OC(C)C)OC(C)C`, for which the Potency result in assay [1], in assay [2] and in assay [4] was “inactive” throughout. The activity (max response) in assay [3] was 9.07% (inactive).

As for `CCN(C(=O)c1ccccc1OC)c1cc2c(cc1N1CCNC[C@H]1C)n(C)c(=O)n2C`, the Potency result in assay [1], in assay [2] and in assay [4] was “inactive” each time. In addition, the activity (max response) in assay [3] is 1.48% (inactive).

As to `C[C@H]1COCCN1c1cc(C2(S(=O)(=O)C3CC3)CC2)nc(-c2ccc(NC(=S)NCCO)cc2)n1`, the Potency in assay [1] is 0.0184 µM (active); in assay [2] it was 0.0731 µM (active); in assay [3] it was 0.316 µM (active); in assay [4] it was 1.12 µM (active).

With `Cn1cc(-c2c[nH]c3ncnc(N4CCOCC4)c23)cn1`, the Potency in assay [1] is 13.2 µM (active); in assay [2], 14.8 µM (active). Besides, the activity (max response) in assay [3] is 0.0559% (inactive). Moreover, the Potency result in assay [4] was “inactive”.

As for `Fc1cccc(-n2cnc3c(NCc4nc5c(F)c(F)ccc5[nH]4)nc(N4CCOCC4)nc32)c1`, the Potency in assay [1] was 0.059 µM (active); in assay [2], 0.186 µM (active); in assay [3] it was 0.112 µM (active); in assay [4] it was 0.447 µM (active).

For the compound `CC(=O)Nc1ccc(OC(=O)c2ccccc2OC(C)=O)cc1`, the Potency result in assay [1], in assay [2] and in assay [4] was “inactive” throughout. In addition, in assay [3], the activity (max response) is 8.82% (inactive).

Turning to `Cc1cc(-c2nc3cc(F)ccc3s2)ccc1NC(=O)[C@@H](N)CCCCN`, the Potency in assay [1] is 2.31 µM (active); in assay [2], 2.59 µM (active); in assay [3] it was 25.1 µM (active); in assay [4], 17.8 µM (active).

With `O=S(=O)(NCCNC/C=C/c1ccc(Br)cc1)c1cccc2cnccc12`, the Potency in assay [1] was 5.17 µM (active) and 4.68 µM (active); in assay [2], 9.2 µM (active) and 11.8 µM (active); in assay [3], 31.6 µM (active); in assay [4], 28.2 µM (active).

With `Nc1nc(N)c(-c2ccccc2)s1`, the Potency result in assay [1], in assay [2] and in assay [4] was “inactive” each time. Also, in assay [3], the activity (max response) was 6.99% (inactive).

With `COc1cc(N2CCN(C)CC2)ccc1Nc1nccc(-c2cn(C)c3cnccc23)n1`, the Potency in assay [1] is 116 nM (active) and 209 nM (active); in assay [2], 517 nM (active) and 590 nM (active); in assay [4] it was 25.1 µM (active). Moreover, the activity (max response) in assay [3] was -3.47% (inactive).

In the case of `Cn1ncc2cc(-c3cnc(N)c(Cl)c3N3CCC4(CCNC4=O)CC3)ccc21`, the Potency in assay [1] is 2.31 µM (active) and 1.48 µM (active); in assay [2] it was 2.59 µM (active) and 2.95 µM (active). For the same compound, the Potency result in assay [4] is “inactive”.
